Potency and affinity values are given separately. Active and inactive are the calls of the source. Entries that show only a call come without a potency. Unless noted, no cut-off is given here; in the data, nearly all actives have IC50 up to about 0.98 µM.

Calcium-dependent protein kinase 1 (Plasmodium falciparum (isolate 3D7)), sequence (P62344 whole entry, looked up): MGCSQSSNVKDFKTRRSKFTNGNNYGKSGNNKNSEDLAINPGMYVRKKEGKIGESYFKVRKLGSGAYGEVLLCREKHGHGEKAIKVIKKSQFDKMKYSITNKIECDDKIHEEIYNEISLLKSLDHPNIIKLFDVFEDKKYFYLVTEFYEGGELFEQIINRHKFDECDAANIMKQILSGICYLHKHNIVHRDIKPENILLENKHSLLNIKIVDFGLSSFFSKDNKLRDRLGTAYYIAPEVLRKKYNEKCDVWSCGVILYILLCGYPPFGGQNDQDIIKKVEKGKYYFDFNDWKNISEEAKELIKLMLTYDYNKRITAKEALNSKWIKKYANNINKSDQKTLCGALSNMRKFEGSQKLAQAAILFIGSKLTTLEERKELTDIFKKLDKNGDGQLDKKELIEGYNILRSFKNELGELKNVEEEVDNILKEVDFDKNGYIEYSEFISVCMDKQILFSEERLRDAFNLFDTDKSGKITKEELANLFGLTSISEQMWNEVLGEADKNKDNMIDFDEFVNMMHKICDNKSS

The first test has as its target Calcium-dependent protein kinase 1 (Plasmodium falciparum (isolate 3D7)) (UniProt P62344). Description: PfCDPK1 kinase inhibitors, biochemical, TCAMS library (AID 1159585).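 Note: inhibitors leave more ATP so luminescence rises with inhibition.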 To be noted: recombinant PfCDPK1, Kinase-Glo ATP depletion luminescence. Background: Kinase-Glo reads ATP consumption through a luciferase reaction.
As for `CCCCCCN1CCC(NCc2ccc(OCCN3CCCC3)cc2)CC1`, the outcome was inactive.

As for `Cc1cccc(CN2CCC(C(=O)Nc3ccc(-c4nc5ccccc5[nH]4)cc3)CC2)n1`, the result was inactive.

As to `CC(C)c1ccc(N(CC(=O)N/N=C/c2ccc(C(F)(F)F)cc2)S(=O)(=O)c2ccc(C(F)(F)F)cc2)cc1`, the outcome was inactive.

Consider `COc1ccc2nc(-c3cc(-c4ccc(NC(=O)C(C)C)cc4)cnc3N)[nH]c2c1`, for which the result was inactive.

`O=C(NCCCCN1CCC(c2ccc(Br)cc2)CC1)c1ccc(NC(=O)c2ccc(Cl)cc2)cc1`: the outcome was inactive.

Regarding `O=S(=O)(NCCN1CCCC1)c1cccc(-c2cccc(CNCc3ccsc3)c2)c1`, the outcome was inactive.

As to `CCc1cn2c3c(cc(C(=O)N[C@@H](Cc4ccccc4)[C@H](O)CNC4CCOCC4)cc13)N(C)S(=O)(=O)C2`, the outcome was inactive.

With `COc1ccc(CNCc2ccc(-c3ccc(-c4nc5ccc(C(F)(F)F)cc5[nH]4)s3)cc2)cc1`, the result was inactive.

Consider `COc1ccc(-c2nc(NC(=O)Cc3ccc4c(c3)OCCO4)sc2C)cc1`, for which the result was inactive.

Consider `COC(=O)c1ccc2nc(-c3ccc(/C=C/C(=O)NCc4ccc(Cl)c(Cl)c4)cc3)[nH]c2c1`, for which the result was inactive.

Take `N#Cc1cccc(Nc2nccc(NCC(O)c3cccc(C(F)(F)F)c3)n2)c1` (stereo not drawn): the outcome was inactive.

On to `COc1cc(-c2nc(-c3ccccc3)c(-c3ccccc3)[nH]2)cc(OC)c1O`, for which the outcome was inactive.

For `N#Cc1cc(C(=O)c2cc(Cl)ccc2O)cn(-c2cccc(C(F)(F)F)c2)c1=O`, the result was inactive.

Take `CC(C)CC1c2[nH]c3ccccc3c2CCN1C(=O)CCc1ccccc1` (stereo not drawn): the outcome was inactive.

Consider `CCNC(C)(C)CN(Cc1ccc(-c2ccc(C(F)(F)F)cc2)cc1)C(=O)Cn1c(CCc2cccc(F)c2F)nc(=O)c2ccccc21`, for which the outcome was inactive.

As to `Cc1cc(N[C@@H](CC(C)C)C(=O)NCCc2ccccc2)nc(Nc2ccccc2)n1`, the outcome was inactive.

Turning to `O=C(Nc1ccc(N2CCN(Cc3ccccc3)CC2)cc1)c1cccs1`, the result was inactive.

In the case of `CCOC(=O)c1c(C)n(-c2ccc(Cl)cc2)c2ccc(OC(=O)C=Cc3ccccc3)cc12`, the result was inactive.

`Cc1cccc2[nH]c(-c3ccc(-c4cccc(NC(=O)CCc5cnc[nH]5)c4)cc3)nc12`: the result was inactive.

Consider `Cc1ccc(-c2nc3ccc(C(=O)NC4CCN(Cc5ccccc5)CC4)cc3[nH]2)cc1`, for which the result was inactive.

For `COc1ccc2nc(C)cc(N/N=C/C=C/c3ccccc3)c2c1`, the outcome was inactive.

As to `CC(=O)Nc1ccc(OCCCCN(Cc2ccccc2OC(F)(F)F)c2ccc(C(F)(F)F)c(C#N)c2)c(Cl)c1`, the outcome was inactive.

`Cc1ccc(Nc2nc(C)cc(NCc3ccc(-n4ccnc4)cc3)n2)cc1`: the outcome was inactive.

Consider `CCc1sc(N2CCN(C)CC2)nc1C(=O)NCCc1ccc(Cl)c(Cl)c1`, for which the result was inactive.

For `COc1cc2nc(C)nc(Nc3cccc(Br)c3)c2cc1OC`, the outcome was inactive.

On to `Oc1ccc(CCNc2nc(NCc3cccc(-c4cc(C(F)(F)F)ccc4Cl)c3)nc(N3CCNCC3)n2)cc1`, for which the outcome was inactive.

As for `CC1(C)N=C(N)N=C(N)N1OCOc1ccc(Cl)cc1`, the result was inactive.

As to `O=C(/C=C/c1ccc(Cl)c(Cl)c1)NCCCCCN1CCCN(C(=O)Nc2ccc(C(F)(F)F)cc2)CC1`, the result was inactive.

`N#Cc1cccc(NC(=O)Nc2ccc3c(c2)CN(Cc2c[nH]c4ncccc24)C3)c1`: the outcome was inactive.

For the molecule `COC(=O)CNC(c1ccccc1)c1cc(Br)ccc1NC(=O)c1ccccc1Br` (stereo not drawn), the outcome was inactive.

Consider `Nc1nc(N)c2c(ccc3c2ccn3CCCC2CCCNC2)n1` (stereo not drawn), for which the result was inactive.

As to `COc1ccc(C(=O)Nc2ccc(-c3ccc([N+](=O)[O-])cc3)cc2)cc1CCCN(C)C`, the result was inactive.

In the case of `Cn1c(-c2ccccc2)cc2c3c(N)nc(N)nc3ccc21`, the result was inactive.

As for `Fc1cccc(CNc2ncc(-c3ccsc3)c(-c3nccs3)n2)c1`, the outcome was inactive.

On to `c1ccc(Oc2ccc(Nc3ccnc4cc(-c5cccc(CNCCN6CCOCC6)c5)ccc34)cc2)cc1`, for which the result was inactive.

Turning to `CCOc1ccc(C(C)NC(=O)c2cc(Cl)ccc2OC)cc1OCC` (stereo not drawn), the outcome was inactive.

Take `CN1CCCC(CN2CCN(Cc3ccc(-c4ccc(-c5nc6ccccc6[nH]5)s4)cc3)CC2)C1` (stereo not drawn): the result was inactive.

For the molecule `N#Cc1ccc(N(CCOc2ccc(Cl)cc2)Cc2ccccc2C(F)(F)F)cc1C(F)(F)F`, the result was inactive.

For `Cc1cc(NC2CCCC2)nc(Nc2ccccc2F)n1`, the result was inactive.

The target in another test is Plasmodium falciparum protein kinase 6 (PK6, PF3D7_1337100) (UniProt Q8IDW1). Description: PfPK6 kinase inhibitors, biochemical, TCAMS library (AID 1159586; call rule not given here). The note with it: recombinant PfPK6, Kinase-Glo ATP depletion luminescence.
Plasmodium falciparum protein kinase 6 (PK6, PF3D7_1337100), sequence (Q8IDW1 1-305): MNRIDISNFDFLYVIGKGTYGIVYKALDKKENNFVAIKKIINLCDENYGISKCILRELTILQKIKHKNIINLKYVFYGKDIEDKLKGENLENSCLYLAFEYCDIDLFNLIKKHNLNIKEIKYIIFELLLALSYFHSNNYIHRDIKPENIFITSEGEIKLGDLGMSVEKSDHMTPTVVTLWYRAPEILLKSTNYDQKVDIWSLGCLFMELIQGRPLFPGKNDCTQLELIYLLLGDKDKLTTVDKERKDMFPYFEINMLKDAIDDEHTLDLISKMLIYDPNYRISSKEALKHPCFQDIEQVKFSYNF
As for `CCCCCCN1CCC(NCc2ccc(OCCN3CCCC3)cc2)CC1`, the result was inactive.

For the molecule `Cc1cccc(CN2CCC(C(=O)Nc3ccc(-c4nc5ccccc5[nH]4)cc3)CC2)n1`, the outcome was inactive.

For the molecule `CC(C)c1ccc(N(CC(=O)N/N=C/c2ccc(C(F)(F)F)cc2)S(=O)(=O)c2ccc(C(F)(F)F)cc2)cc1`, the outcome was inactive.

Regarding `COc1ccc2nc(-c3cc(-c4ccc(NC(=O)C(C)C)cc4)cnc3N)[nH]c2c1`, the result was inactive.

As for `O=C(NCCCCN1CCC(c2ccc(Br)cc2)CC1)c1ccc(NC(=O)c2ccc(Cl)cc2)cc1`, the result was inactive.

In the case of `O=S(=O)(NCCN1CCCC1)c1cccc(-c2cccc(CNCc3ccsc3)c2)c1`, the outcome was inactive.

With `CCc1cn2c3c(cc(C(=O)N[C@@H](Cc4ccccc4)[C@H](O)CNC4CCOCC4)cc13)N(C)S(=O)(=O)C2`, the outcome was inactive.

For the molecule `COc1ccc(CNCc2ccc(-c3ccc(-c4nc5ccc(C(F)(F)F)cc5[nH]4)s3)cc2)cc1`, the outcome was inactive.

Take `COc1ccc(-c2nc(NC(=O)Cc3ccc4c(c3)OCCO4)sc2C)cc1`: the outcome was inactive.

`COC(=O)c1ccc2nc(-c3ccc(/C=C/C(=O)NCc4ccc(Cl)c(Cl)c4)cc3)[nH]c2c1`: the result was inactive.

As to `N#Cc1cccc(Nc2nccc(NCC(O)c3cccc(C(F)(F)F)c3)n2)c1` (stereo not drawn), the outcome was inactive.

As for `COc1cc(-c2nc(-c3ccccc3)c(-c3ccccc3)[nH]2)cc(OC)c1O`, the outcome was inactive.

For `N#Cc1cc(C(=O)c2cc(Cl)ccc2O)cn(-c2cccc(C(F)(F)F)c2)c1=O`, the outcome was inactive.

Take `CC(C)CC1c2[nH]c3ccccc3c2CCN1C(=O)CCc1ccccc1` (stereo not drawn): the outcome was inactive.

Consider `CCNC(C)(C)CN(Cc1ccc(-c2ccc(C(F)(F)F)cc2)cc1)C(=O)Cn1c(CCc2cccc(F)c2F)nc(=O)c2ccccc21`, for which the outcome was inactive.

Regarding `Cc1cc(N[C@@H](CC(C)C)C(=O)NCCc2ccccc2)nc(Nc2ccccc2)n1`, the outcome was inactive.

Turning to `O=C(Nc1ccc(N2CCN(Cc3ccccc3)CC2)cc1)c1cccs1`, the result was inactive.

`CCOC(=O)c1c(C)n(-c2ccc(Cl)cc2)c2ccc(OC(=O)C=Cc3ccccc3)cc12`: the result was inactive.

In the case of `Cc1cccc2[nH]c(-c3ccc(-c4cccc(NC(=O)CCc5cnc[nH]5)c4)cc3)nc12`, the result was inactive.

Consider `Cc1ccc(-c2nc3ccc(C(=O)NC4CCN(Cc5ccccc5)CC4)cc3[nH]2)cc1`, for which the result was inactive.

Turning to `COc1ccc2nc(C)cc(N/N=C/C=C/c3ccccc3)c2c1`, the result was inactive.

Regarding `CC(=O)Nc1ccc(OCCCCN(Cc2ccccc2OC(F)(F)F)c2ccc(C(F)(F)F)c(C#N)c2)c(Cl)c1`, the result was inactive.

On to `Cc1ccc(Nc2nc(C)cc(NCc3ccc(-n4ccnc4)cc3)n2)cc1`, for which the outcome was inactive.

In the case of `CCc1sc(N2CCN(C)CC2)nc1C(=O)NCCc1ccc(Cl)c(Cl)c1`, the outcome was inactive.

In the case of `COc1cc2nc(C)nc(Nc3cccc(Br)c3)c2cc1OC`, the result was inactive.

Turning to `Oc1ccc(CCNc2nc(NCc3cccc(-c4cc(C(F)(F)F)ccc4Cl)c3)nc(N3CCNCC3)n2)cc1`, the result was inactive.

As for `CC1(C)N=C(N)N=C(N)N1OCOc1ccc(Cl)cc1`, the result was inactive.

Consider `O=C(/C=C/c1ccc(Cl)c(Cl)c1)NCCCCCN1CCCN(C(=O)Nc2ccc(C(F)(F)F)cc2)CC1`, for which the outcome was inactive.

`N#Cc1cccc(NC(=O)Nc2ccc3c(c2)CN(Cc2c[nH]c4ncccc24)C3)c1`: the result was inactive.

In the case of `COC(=O)CNC(c1ccccc1)c1cc(Br)ccc1NC(=O)c1ccccc1Br` (stereo not drawn), the result was inactive.

Take `Nc1nc(N)c2c(ccc3c2ccn3CCCC2CCCNC2)n1` (stereo not drawn): the outcome was inactive.

`COc1ccc(C(=O)Nc2ccc(-c3ccc([N+](=O)[O-])cc3)cc2)cc1CCCN(C)C`: the outcome was inactive.

Consider `Cn1c(-c2ccccc2)cc2c3c(N)nc(N)nc3ccc21`, for which the result was inactive.

Regarding `Fc1cccc(CNc2ncc(-c3ccsc3)c(-c3nccs3)n2)c1`, the result was inactive.

On to `c1ccc(Oc2ccc(Nc3ccnc4cc(-c5cccc(CNCCN6CCOCC6)c5)ccc34)cc2)cc1`, for which the result was inactive.

As for `CCOc1ccc(C(C)NC(=O)c2cc(Cl)ccc2OC)cc1OCC` (stereo not drawn), the result was inactive.

Regarding `CN1CCCC(CN2CCN(Cc3ccc(-c4ccc(-c5nc6ccccc6[nH]5)s4)cc3)CC2)C1` (stereo not drawn), the result was inactive.

Regarding `N#Cc1ccc(N(CCOc2ccc(Cl)cc2)Cc2ccccc2C(F)(F)F)cc1C(F)(F)F`, the outcome was inactive.

For the molecule `Cc1cc(NC2CCCC2)nc(Nc2ccccc2F)n1`, the outcome was inactive.

For the origin of these results see PubChem BioAssay.
